Source: PubChem BioAssay (The Scripps Research Institute Molecular Screening Center)
TTR transcr act: increases transthyretin transcription. SH-SY5Y TTR promoter Gaussia luciferase, luminescence; 100% = recombinant luciferase protein wells. activation, % at 16.7 µM. actives 1.3% (n = 92,000);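 active means activation above the mean of all tested compounds plus 3 SD, cut at about 9.5% in these data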;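 further: cells exposed to compounds for one day before reading; 0% = median of all test compound wells on the plate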
HuH7 TTR inh: counter-screen for TTR activators: TTR transcription inhibitors in HuH7 cells. HuH7 TTR promoter-Gaussia luciferase reporter, luminescence. actives 4% (n = 1,100). inhibition, % at 16.7 µM. shares compounds with TTR transcr act;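 active means average inhibition above the solvent-only control wells' mean plus 3 SD, cut at about 15% in these data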;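 further: 0% = cells with DMSO only and 100% = cells with inhibitor control FD; inhibitors lower well luminescence so higher value means more inhibition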
TTR up confirm: human TTR transcription activation, confirmation; shares compounds with TTR transcr act; SHSY5Y TTR promoter Gaussia luciferase, luminescence; 100% = purified Lucia enzyme wells, no cells; activation, % at 16.7 µM; 1,100 tested, under 10 active;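 active means mean activation above a set limit taken from the earlier primary screen, cut at about 11% in these data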;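 further: 0% = DMSO-treated cells and 100% = recombinant Lucia luciferase without cells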
* marks the source's active call; other numbers are inactive results. The sample as a whole holds a higher share of hits than the screen did.

SMILES	TTR transcr act	others
CCN1C(=O)[C@H]2[C@@H](c3ccc(OC)cc3)N[C@]3(CCCN(Cc4ccco4)C3=O)[C@H]2C1=O	4
COc1ccc(/C=C/C(=O)OCC(=O)c2ccc3c(c2)NC(=O)CO3)c(OC)c1	0
Cc1nc(SCC(=O)N(C)c2ccccc2)[nH]c(=O)c1C	0
CCn1c(=O)cc(OCC(=O)Nc2nc(C)cs2)c2ccccc21	11*	HuH7 TTR inh=-23;TTR up confirm=0
Cc1ccccc1OCC(=O)NNC(=S)NC(=O)c1ccco1	1
CCN(/C=N/S(=O)(=O)c1ccc(Cl)cc1)CC	-1
COc1ccc(/C=C/C(=O)OCC(=O)c2c(N)n(C)c(=O)n(C)c2=O)c(OC)c1	9.8*	HuH7 TTR inh=0;TTR up confirm=0
O=C(CN1C(=O)N/C(=C\c2ccccc2OCc2ccc(C(=O)O)cc2)C1=O)Nc1ccc(F)cc1	-2
CC(=O)c1ccc(N2C(=NC(=O)C3CCCO3)SC3CS(=O)(=O)CC32)cc1 (stereo not given)	-2
CCNc1ncnc2c1cnn2C1CCCO1 (stereo not given)	10*	HuH7 TTR inh=-8;TTR up confirm=1
Cc1ccc(S(=O)(=O)Nc2ccc3c(c2)OCCO3)cc1C	6
CC(NC(=O)C(=O)NCC1CCCO1)c1ccccc1 (stereo not given)	-1
N#CN1CCC(NS(=O)(=O)c2cccc(C(F)(F)F)c2)CC1	-1
Cc1cccc(N(Cc2cc3cc(C)ccc3[nH]c2=O)C(=O)c2cccs2)c1	-2
O=S1(=O)c2c(cccc2N2CC[C@@H](O)C2)O[C@@H]2CCN1C2	1
CC(C)c1ccc(S(=O)(=O)N2CCN(C(=O)c3cc([N+](=O)[O-])ccc3N3CCOCC3)CC2)cc1	2
COc1ccc(C2c3c(ccc4ccccc34)Oc3ncn4nc(-c5ccco5)nc4c32)cc1 (stereo not given)	3
CC1CCCCC1NC(=O)Cc1ccc(S(=O)(=O)N2CCOCC2)s1 (stereo not given)	1
Cc1cccc(CSc2nc3c(cc2C#N)CCC3)c1	-2
C=C1CCN([C@@H](Cc2ccccc2)C(=O)NC2CCN(Cc3ccccc3)CC2)S(=O)(=O)c2ccccc21	-2
Cc1ccccc1NCC(=O)N/N=C/c1c[nH]c2ccccc12	-2
CCOc1ccc(/C=N/n2nnnc2N)cc1OCC	0
Cc1ccc(C(=O)NCCCc2ccccc2)s1	67*	HuH7 TTR inh=-7;TTR up confirm=1
Cc1cc(C)nc(NS(=O)(=O)c2ccc(NC(=O)C3CC3)cc2)n1	24*	HuH7 TTR inh=-21;TTR up confirm=0
O=C(NCCc1c[nH]c2ccccc12)OCc1cn(Cc2ccc(C(F)(F)F)cc2)nn1	-1
SMILES	TTR transcr act	others
O=C(Nc1ccc(N2C(=O)CC3(CCCCC3)C2=O)c(Cl)c1)c1ccccn1	-1
COc1cc(C(=O)NC(=S)Nc2ccc3ccccc3c2)cc(OC)c1OC	2
O=C(Nc1ccccc1Cl)OC1CC2CC1[C@H]1CCCCN1[C@H]2Cc1ccccc1 (stereo not given in full)	-1
Cn1nccc1C(=O)N/N=C/c1cccnc1	-2
O=C(NCCc1ccccc1)Nc1nnc([C@@H]2C[C@H](O)[C@@H](CO)O2)s1	4
Nc1nn(-c2ccccc2Cl)cc1-c1nn[nH]n1	-2
O=C(NC1CCCCN(Cc2ccc(Cl)cc2)C1=O)c1cccc(F)c1 (stereo not given)	1
CCOc1ccccc1OCC(=O)NC1CCSc2ccccc21 (stereo not given)	0
O=S1(=O)c2ccc(N3CC[C@@H](O)C3)cc2O[C@@H]2CCN1C2	1
COC(=O)Cn1ncn2c(cc3oc(C)cc32)c1=O	25*	HuH7 TTR inh=-15;TTR up confirm=0
Cc1ccc(CCC(=O)NCc2ccccc2)o1	3
C=CC[C@H](CC(=O)NCCO)C(=O)NCCOC(=O)[C@@H](CC=C)CC(=O)OC(C)(C)C	13*	HuH7 TTR inh=-8;TTR up confirm=1
CCN(c1ccccc1)S(=O)(=O)c1ccc(Cl)nc1	19*	HuH7 TTR inh=-4;TTR up confirm=1
O=C(CSc1nnc(CNC(=O)c2c(F)cccc2F)o1)Nc1ccc2c(c1)OCO2	-2
COc1cccc(NC(=O)CN(C)C(=O)c2cc(S(=O)(=O)NCc3ccccc3)ccc2C)c1	32*	HuH7 TTR inh=-20;TTR up confirm=1
COc1cc(C(=O)OCC(=O)NCc2ccc(F)cc2)ccc1OCC(C)C	1
Cc1ccc(Oc2ncccc2N)c2c1CCC2	3
O=S(=O)(Nc1nccs1)c1cnc(Cl)c(Br)c1	1
